From PubChem
Pf Dd2 inh: blocks in vitro growth of P. falciparum Dd2. P. falciparum Dd2 growth, SYBR Green, 72 h. Potency, µM (doses to about 28.9 µM), usual class: inhibitors. hit rate 4.3% among 120,000. AID 1347417; active means well fitted inhibition curve with a large enough effect; further: nearly all actives have a fitted effect of over 65% in size
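Readout: SYBR Green fluorescence, 485 nm excitation, 535 nm emission, after ~16 h lysis at 37C. Before that, Dd2-infected red cells (2.5% hematocrit) grew 72 h with compound, 29 uM top final concentration.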
Hits are given with their value; . = inactive; ! = a repeat was not active. This excerpt belongs to a sample that is enriched for hits.

SMILES | Pf Dd2 inh
Cn1c(=O)c2c(-c3ccccc3Cl)n(Cc3ccc(Cl)cc3)cc2n(C)c1=O | .
CC(C)NC(=O)C[C@@H]1C[C@H]2O[C@H](CNCc3cnccc3C(F)(F)F)[C@@H](O)[C@H]2O1 | .
CCNC(=O)N1CCC(Cc2ncc(C)n2C2CC2)C1 (stereo not given) | .
O=C(NCc1nnc2cc(-c3nc(C4CC4)no3)ccn12)c1nccc2ccccc12 | .
COc1ccc(OCC(=O)NCC(c2ccc(OC)cc2)N2CCOCC2)cc1 (stereo not given) | .
COC(=O)Cc1c(C)c2ccc3c(c2oc1=O)CN(Cc1ccccc1OC)CO3 | 13µM
O=C(C[C@@H]1O[C@H](CNC(=O)C2CCCC2)[C@@H](O)[C@H]1O)Nc1ccccc1 | .
CCOc1ccc(-n2c(=O)c3c4c(sc3n(Cc3cc(=O)n5cc(Cl)ccc5n3)c2=O)CCC4)cc1 | .
CC(C)CCC1=NC2(CCN(C(=O)CCN3CCCCC3=O)CC2)C(=O)N1 | .
CN1C(=O)CC[C@]2(C(=O)NCc3ccco3)CCCC[C@@H]12 | .
Cn1cnc(S(=O)(=O)N2CCCC(C(=O)Nc3ccc(F)cc3F)CCNC(=O)CC2)c1 (stereo not given) | .
COc1ccc(CN2CCOC[C@H](Oc3ccccc3)C2)cc1 | 7.1µM
CCOC(=O)c1sc(NC(=O)C2c3ccccc3Oc3ccccc32)c(C#N)c1C | .
CCN1CC(c2ccccc2)CC2(CCN(C(=O)c3ccc(C)nc3)CC2)C1 (stereo not given) | .
COCCNC(=O)c1cc(-c2ccc(OC)cc2)nc2c1c(C)nn2-c1ccccc1 | .
CCN1c2ccccc2-n2cccc2C12CCN(C(=O)Nc1ccccc1C(F)(F)F)CC2 | 2.82µM
O=C1NCCCCCCN(Cc2ccncc2)[C@@H]2CN(S(=O)(=O)c3ccccc3)CC[C@H]12 | 10µM
CCOC(=O)c1c(NC(=O)CSc2cn(CCNC(=O)c3ccc(OCC)cc3)c3ccccc23)sc2c1CCCC2 | .
Cc1nc(-c2ccc(F)cc2)n(CC(=O)Nc2ccc(F)cc2)c(=O)c1CCO | .
Cc1ccccc1CCC1CCCN(C(=O)c2ccccc2-c2nn[nH]n2)C1 (stereo not given) | .
COc1cc(NC(=O)c2ccc3c(c2)N(C)C2CCCN2C3=O)cc(OC)c1OC (stereo not given) | .
COc1ccccc1Nc1ccnc(N2CC3CCC(C2)N3CC(F)(F)F)n1 | .
CCOC(=O)c1c(NC(=O)CS(=O)(=O)c2ccc(C)cc2)sc2c1CCCCC2 | .
Cc1ccc(NC(=O)C(=O)NCC(c2cccnc2)N2CCOCC2)cc1Cl (stereo not given) | .
O=C(N[C@@H]1CN(C(=O)Nc2ccccc2)CCC[C@H]1O)c1ccc(OCCN2CCCC2)cc1 | .
SMILES | Pf Dd2 inh
O=C(c1cc(COc2c(F)cccc2F)on1)N1CCCCC1CCc1ccccc1 (stereo not given) | .
CCc1ccc2ncc(C(=O)c3ccc(C)c(C)c3)c(N3CCC(C(N)=O)CC3)c2c1 | .
Nc1c(C(=O)Nc2ccccc2Cl)nnn1Cc1cccc(Cl)c1 | 7.1µM
O=C(NCCc1ccccc1)c1ccc2c(c1)N(Cc1c(F)cccc1Cl)C(=O)CS2 | .
CN(Cc1ccc(OC(F)(F)F)cc1)C1CCc2ccccc21 (stereo not given) | .
Cc1ncoc1C(=O)N1CCOC(Cc2cccc(C(F)(F)F)c2)C1 (stereo not given) | .
Cc1nnc2n1CCC(NC(=O)c1cc(C3CC3)[nH]n1)CC2 (stereo not given) | .
Cc1cccc(C(=O)N2CCCCCNC(=O)[C@@H]3CCC[C@@H]32)c1 | .
CC1=C[C@@H](CO)[C@H](C(C)C)C[C@H]1Cc1nnc(-c2ccncc2)o1 | .
Cc1cccc(CCN2CCC3(CC2)C(C(=O)O)CC(=O)N3C)n1 (stereo not given) | .
NC1CC(c2nnc(COc3ccc4c(c3)CCNCC4)n2C2CC2)C1 (stereo not given) | 10µM!
COc1ccc(-c2nc(C3CC3)nc3c2CCN(Cc2cc(C)on2)CC3)cc1 | 2.51µM
COC(=O)c1ccc(OCC2c3cc(OC)c(OC)cc3CCN2C(=O)Cc2ccc(OC)c(OC)c2)cc1 (stereo not given) | 11µM
CCOC(=O)c1cc(-c2ccccc2)n(CCC(=O)Nc2ccc(C)cc2Cl)c1C | .
COc1ccc(-c2[nH]nc3ncc(-c4ccccc4F)nc23)c(C)c1 | .
CN1[C@@H](CCC(=O)N2CC[C@@H](O)C2)CNC(=O)[C@@H]2[C@H]1CCN2Cc1csnn1 | .
CCOC(=O)C1CCN(C(=O)c2ccc3c(c2)sc2nc(-c4ccc(OCC)cc4)cn23)CC1 | 8.9µM
Cc1cc(NC(=O)Cn2c(-c3cccc(Cl)c3)nc(C)c(CCO)c2=O)no1 | .
CCOc1ccc(NC(=O)Cn2c(=O)n(CC3CCC(C(=O)NCCc4ccccc4)CC3)c(=O)c3ccccc32)cc1 (stereo not given) | .
COc1cccc(N2CCN(C(=O)CCc3conc3-c3ccccc3)CC2)c1 | .
CN1C[C@H](O)C[C@H]1c1nnc2n1CCN(C(=O)c1ccsc1)CC2 | .
COc1ccc(-c2nc(C(C)C)nc3c2CCN(C(=O)Nc2ccccc2)CC3)cc1 | 5.01µM
O=[N+]([O-])c1cccc(-c2noc([C@@H]3Cc4nc[nH]c4CN3CC3CCCCC3)n2)c1 | 14.1µM
O=C1NCc2ccccc2CC12CCCN2Cc1ccc(Cl)s1 (stereo not given) | 10µM
Cc1cccc(-c2noc([C@@H]3Cc4nc[nH]c4CN3C(=O)C3CCCCC3)n2)c1 | .
SMILES | Pf Dd2 inh
COCCNc1ncc(-c2ccc(OC)c(OC)c2)c2c1OCC2 | .
Cc1ccc(Nc2c(-c3ccccc3O)nc3ccc(Br)cn23)cc1 | .
CN(C)c1ccc(-c2nnc([C@H]3CCN(Cc4ccccc4F)C3)o2)cc1 | .
COc1ccc(OC)c(NC(=O)Cn2c(-c3ccc(F)cc3)nc(C)c(CCO)c2=O)c1 | .
CCOC(=O)C1(Cc2ccccc2F)CCCN(C(=O)c2cccc(C(=O)OC)c2)C1 (stereo not given) | .
COc1cc(NC(=O)C2(Cc3cccnc3)CCCCC(=O)N2)cc(OC)c1 (stereo not given) | .
Cn1cc(C(=O)NCCc2ccccc2)c(=O)c2cc(S(=O)(=O)N3CCCCCC3)ccc21 | 13µM
COc1cccc2cc(-c3nc(-c4ccc(C)cc4)c(C)s3)c(=O)oc12 | .
CC(=O)N1CCC(Cc2ccc(C(=O)O)cc2)CC1 | .
Cc1cc(Cl)ccc1C(=O)N1Cc2cnn(Cc3ccc(F)cc3)c2C1 | .
COCCn1cnc2ccc(OCc3ccc(C(F)(F)F)cc3)nc2c1=O | .
COc1ccc(Nc2nccc3c(=O)cc(N4CCOCC4)oc23)cn1 | .
CC[C@@]1(O)CCN(CC(=O)NCc2cc(C(=O)O)ccc2C)C[C@H]1O | .
COc1cccc(CN2CCc3nc(N4CCN(C)CC4)ncc3C2)c1 | .
O=C1CCC(CCC(=O)N2CCCC2c2ccc(F)cc2)(Cc2cccc3ccccc23)N1 (stereo not given) | .
Cc1ccc(NC(=O)[C@H](CSCc2ccccc2)N2Cc3ccccc3C2=O)cc1 | .
COc1ccc(CC(=O)N2CCC(n3cnnc3C3CC3)CC2)cc1Cl | .
Cc1ccc(C(=O)N2CCCN(Cc3ccncc3)C(c3ccccc3)CC(=O)NCC2)cn1 (stereo not given) | .
Cc1cc(Cl)ccc1-n1nc(C)c([C@@H]2C=C[C@@H](NC(=O)c3ccc(N(C)C)cc3)C2)c1C | 10µM
